From PubChem BioAssay come the findings set out here.

Molecules are shown by their SMILES. Activity calls are given as the source filed them. Unless noted, no rule for the calls is given here.

A short description of experiment [1]: HepG2 liver cancer cell viability effects, profiling panel, resazurin fluorescence, 24 h, PK04 Diversity Set (AID 1172). Also: test concentration not given here. The note with it: higher = more signal. On the technique in general: Resazurin is reduced to fluorescent resorufin, in cell work by metabolically active cells.
A short description of experiment [2]: basal S. cerevisiae growth modulation, no modifier, primary screen, OD600, strain BY4716, 24 h, basal condition (AID 1173). The note with it: OD600, 24 h, higher = more signal, called active from +8 up or from −8 down.
The nature of experiment [3]: MM1S myeloma cell viability, profiling panel, resazurin fluorescence, basal, 24 h, PK04 Diversity Set (AID 1174).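 Also: MM1S multiple myeloma cell line; test concentration not given here.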 The note with it: higher = more signal, called active from +8 up or from −8 down.
Experiment [4] concerns the target Dihydroorotate dehydrogenase (quinone), mitochondrial (Plasmodium falciparum (isolate 3D7)) (UniProt Q08210). The experiment is described as follows: PfDHODH enzyme inhibitors, primary screen, biochemical, C-terminal His tag, absorbance 600 nm (AID 1175).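 Also: recombinant parasite enzyme with a five histidine tag at its C terminus; test concentration not given here.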 As to conditions: DCIP absorbance 600 nm, higher = more signal, called active from +8 up or from −8 down.
A short description of experiment [5]: P. aeruginosa biofilm formation inhibitors, primary screen, strain PAO1, LB-PBS medium, absorbance 600 nm (AID 1176). Also: test concentration not given here. As to conditions: P. aeruginosa PAO1 growth/biofilm, A600, 12 h; higher = more signal.
A short description of experiment [6]: S. cerevisiae RM11-1a growth modifiers, primary screen, strain RM11-1a, OD600, basal, 24 h (AID 1177).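 Also: cultures grown under basal conditions with no added stressor; test concentration not given here.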 As to conditions: OD600, 24 h, higher = more signal, called active from +8 up or from −8 down.
Experiment [7] is described as follows: E. coli acrAB mutant growth effects, primary screen, E. coli filamentation inducers, strain DRC39, OD650, 24 h (AID 1178).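 Also: growth measured as culture turbidity by optical density at 650 nm; test concentration not given here.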 As to conditions: higher = more signal, called active from +8 up or from −8 down.
Experiment [8] is described as follows: E. coli acrAB mutant growth effects, primary screen, E. coli filamentation inducers, strain DRC39, OD650, 48 h (AID 1179).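 Also: screen aims at cell division blockers that make cells filament.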 As to conditions: E. coli DRC39 delta-acrAB growth, higher = more signal, called active from +8 up or from −8 down.
The nature of experiment [9]: RPMI8226 myeloma cell viability, profiling panel, resazurin fluorescence, basal, 24 h, PK04 Diversity Set (AID 1180).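 Also: RPMI8826 multiple myeloma cell line at 5000 cells per well; test concentration not given here.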 The note with it: higher = more signal.
Experiment [10] concerns the target E3 ubiquitin-protein ligase XIAP (Homo sapiens) (UniProt P98170). The experiment is described as follows: XIAP binders, primary screen, biophysical, small-molecule microarray, fluorescence 635 nm (AID 1181).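 Also: score merges 667 nm emission and signal to noise over triplicate slides.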 The note with it: small-molecule microarray binding, higher = more signal.

Chain of Dihydroorotate dehydrogenase (quinone), mitochondrial (Plasmodium falciparum (isolate 3D7)) (Q08210 whole entry, looked up): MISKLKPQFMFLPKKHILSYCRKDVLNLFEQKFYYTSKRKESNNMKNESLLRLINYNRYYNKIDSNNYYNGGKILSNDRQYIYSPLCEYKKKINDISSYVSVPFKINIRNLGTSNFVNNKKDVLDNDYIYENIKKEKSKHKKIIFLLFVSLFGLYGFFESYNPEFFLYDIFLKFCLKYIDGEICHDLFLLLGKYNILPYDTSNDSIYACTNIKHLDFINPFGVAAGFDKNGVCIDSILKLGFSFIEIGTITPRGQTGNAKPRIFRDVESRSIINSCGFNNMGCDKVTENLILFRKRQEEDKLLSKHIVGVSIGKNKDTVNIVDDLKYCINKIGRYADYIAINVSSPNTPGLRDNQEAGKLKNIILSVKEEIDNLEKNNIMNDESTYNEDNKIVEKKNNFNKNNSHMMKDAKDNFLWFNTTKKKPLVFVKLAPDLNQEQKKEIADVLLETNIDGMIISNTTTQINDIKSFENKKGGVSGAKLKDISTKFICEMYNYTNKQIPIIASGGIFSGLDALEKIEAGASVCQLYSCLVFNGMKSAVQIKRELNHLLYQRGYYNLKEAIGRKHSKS
Chain of E3 ubiquitin-protein ligase XIAP (Homo sapiens) (P98170 whole entry, looked up): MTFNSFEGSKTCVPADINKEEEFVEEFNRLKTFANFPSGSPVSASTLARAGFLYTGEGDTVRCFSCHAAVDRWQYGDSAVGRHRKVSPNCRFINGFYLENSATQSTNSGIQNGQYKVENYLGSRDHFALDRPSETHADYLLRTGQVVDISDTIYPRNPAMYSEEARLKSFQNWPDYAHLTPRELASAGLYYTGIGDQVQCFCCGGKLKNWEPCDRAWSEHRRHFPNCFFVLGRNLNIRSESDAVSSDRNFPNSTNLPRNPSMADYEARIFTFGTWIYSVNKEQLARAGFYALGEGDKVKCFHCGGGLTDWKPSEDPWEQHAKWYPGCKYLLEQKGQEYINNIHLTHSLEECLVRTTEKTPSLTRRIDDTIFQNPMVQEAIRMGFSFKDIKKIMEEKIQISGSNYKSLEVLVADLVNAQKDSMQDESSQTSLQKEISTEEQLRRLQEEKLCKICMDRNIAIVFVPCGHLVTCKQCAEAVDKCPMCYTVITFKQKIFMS

On to `CCOc1cc(C(O)C2C=CC3C(=O)N(c4ccccc4)C(=O)C3N2Nc2ccccc2)ccc1O` (stereo not given), for which the z-score in experiment [1] is -0.147; in experiment [2] it was -2.46 (inactive); in [3], -1.07 (inactive); in experiment [5], 1.1 (inactive); in [6], 1.16 (inactive); in [7] it was -0.345 (inactive). Also, the results for the z-score in experiment [8] and in experiment [9] were -0.649 (inactive) and -0.0963, respectively. Besides, the results for the composite z-score in experiment [4] and in experiment [10] were 0.392 (inactive) and -0.189, respectively.

On to `CC1CC/C=C\[C@H]2OC34C=CCN(Cn5nnc6ccccc65)C(=O)[C@H]3N(C(CO)C(C)C)C(=O)[C@@H]4C2C(=O)O1` (stereo not given in full), for which the z-score in [1] was 0.913; in experiment [2] it was 0.673 (inactive); in experiment [3], -1.29 (inactive); in experiment [5], 0.357 (inactive); in [6], -0.271 (inactive); in experiment [7], 0.465 (inactive). In addition, the z-score in experiment [8] is 0.275 (inactive); in experiment [9] it was 0.0555. Moreover, the composite z-score was -0.64 (inactive) in [4] and 0.646 in experiment [10].

As to `CN1C(=O)C2C=CC(C(O)c3cc(C(F)(F)F)cc(C(F)(F)F)c3)N(N3CCCCC3)C2C1=O` (stereo not given), the z-score in experiment [1] was -0.55; in experiment [2], 1.36 (inactive); in experiment [3], -0.136 (inactive); in experiment [5], 0.049 (inactive); in [6], 2.29 (inactive); in experiment [7] it was -0.289 (inactive). Moreover, the z-score is -0.795 (inactive) in [8] and 0.493 in experiment [9]. The composite z-score in experiment [4] was 0.929 (inactive); in [10], -0.295.

`C=CCNC(=O)[C@H]1[C@@H]2C(=O)O[C@@H](c3ccccc3)[C@@H](c3ccccc3)N2[C@@H](c2ccccc2OCCO)[C@]12C(=O)Nc1ccc(C#CC3=CCCCC3)cc12`: the z-score is -2.93 in [1]; 1.97 (inactive) in [2]; -8.87 (active) in experiment [3]; 1.89 (inactive) in experiment [5]; 3.11 (inactive) in [6]; -0.639 (inactive) in experiment [7]. Moreover, the z-score in [8] is -0.0547 (inactive); in experiment [9] it was -7.09. The composite z-score in experiment [4] is 0.266 (inactive); in experiment [10], 0.112.

Take `O=C1OCCC/C=C\[C@H]2OC34C=CCN(c5ccc6ccccc6c5)C(=O)[C@H]3N(CCCCCCO)C(=O)[C@@H]4C12` (stereo not given in full): the z-score in experiment [1] was -0.156; in experiment [2] it was -1.28 (inactive); in [3], 0.241 (inactive); in experiment [5], 0.481 (inactive); in experiment [6], -1.49 (inactive); in [7], 0.374 (inactive). Also, the results for the z-score in experiment [8] and in experiment [9] were 1.01 (inactive) and 0.152, respectively. The composite z-score was -1.97 (inactive) in experiment [4] and 0.115 in experiment [10].

Take `CC(C)(C)OC(=O)CC[C@@]1(C(N)=O)N=C(c2ccc(OCCCO)cc2)O[C@@H]1c1ccccc1`: the z-score in [1] was -0.175; in experiment [2] it was -0.63 (inactive); in experiment [3], -0.121 (inactive); in [5], 0.469 (inactive); in [6], -0.412 (inactive); in experiment [7] it was -0.352 (inactive). The z-score in experiment [8] is -1.12 (inactive); in [9], -0.359. Also, the composite z-score in experiment [4] is 0.0187 (inactive); in experiment [10], -0.18.

As to `CC(C)(C)OC(=O)CC[C@]1(C(=O)O)N=C(c2ccc(OCCCO)cc2)O[C@H]1c1ccccc1N=[N+]=[N-]`, the z-score is 0.144 in experiment [1]; -0.278 (inactive) in experiment [2]; -1.32 (inactive) in [3]; 0.286 (inactive) in [5]; -0.715 (inactive) in [6]; 0.0508 (inactive) in experiment [7]. The z-score in experiment [8] was 0.49 (inactive); in experiment [9] it was 0.056. The composite z-score in experiment [4] is -0.533 (inactive); in experiment [10], 0.0989.

On to `C=CCNC(=O)[C@@H]1[C@H]2C(=O)O[C@H](c3ccccc3)[C@H](c3ccccc3)N2[C@H](c2ccccc2OCCO)[C@@]12C(=O)N(C(=O)OCCOC)c1ccc(C#CCNC(N)=O)cc12`, for which the z-score is -0.359 in experiment [1]; 0.808 (inactive) in [2]; -0.0716 (inactive) in [3]; 1.1 (inactive) in [5]; 1.43 (inactive) in [6]; 0.404 (inactive) in [7]. Also, the z-score in experiment [8] is 0.703 (inactive); in experiment [9] it was 0.122. Moreover, the composite z-score in [4] was 0.0199 (inactive); in experiment [10], 0.171.

For the compound `C=CCN(Cc1ccccc1)C(=O)C(c1cccs1)N(CCOCCO)C(=O)/C=C\C(=O)O` (stereo not given), the z-score in experiment [1] was -0.393; in experiment [2] it was -1.1 (inactive); in [3], 0.666 (inactive); in experiment [5], 0.661 (inactive); in [6], -0.947 (inactive); in [7] it was 0.441 (inactive). In addition, the z-score in [8] was 1.05 (inactive); in experiment [9], 0.463. Moreover, the composite z-score in experiment [4] was -1.37 (inactive); in experiment [10], 0.223.

As to `C=CCC(OC(C)=O)[C@@H]1[C@@H](N(Cc2ccc(-c3cccc(C(F)(F)F)c3)o2)C(=O)c2ccc(-c3ccccc3)cc2)c2cc(OCCCO)ccc2N1C(=O)c1ccc(-c2ccccc2)cc1` (stereo not given in full), the z-score in [1] is -0.645; in [2], 1.03 (inactive); in [3], 0.0516 (inactive); in [5] it was 0.268 (inactive); in [6] it was 0.609 (inactive); in [7] it was -0.386 (inactive). Moreover, the z-score in [8] is -0.487 (inactive); in experiment [9] it was 0.0033. Moreover, the composite z-score in experiment [4] is 0.0524 (inactive); in experiment [10], 0.0471.
